This note sets out measurements from ChEMBL document CHEMBL3988442, “University of Dundee, Small-Polar-MMV Screening Library” (2021).

Common to all, as to parameters: scale not given: direction of the effect not stated beside the values
Assay [1] deals with Protein translocase subunit SecA (Escherichia coli (strain K12)) (UniProt P10408). Nature of the assay: Assay to Identify E. coli SecA ATPase Inhibitors. The assay is classed as functional. As to conditions: 30 µM.
The target in assay [2] is T1, Ubiquitin-activating enzyme e1, putative (Leishmania donovani (strain BPK282A1)) (UniProt E9BSI1).
T1 sequence (whole entry): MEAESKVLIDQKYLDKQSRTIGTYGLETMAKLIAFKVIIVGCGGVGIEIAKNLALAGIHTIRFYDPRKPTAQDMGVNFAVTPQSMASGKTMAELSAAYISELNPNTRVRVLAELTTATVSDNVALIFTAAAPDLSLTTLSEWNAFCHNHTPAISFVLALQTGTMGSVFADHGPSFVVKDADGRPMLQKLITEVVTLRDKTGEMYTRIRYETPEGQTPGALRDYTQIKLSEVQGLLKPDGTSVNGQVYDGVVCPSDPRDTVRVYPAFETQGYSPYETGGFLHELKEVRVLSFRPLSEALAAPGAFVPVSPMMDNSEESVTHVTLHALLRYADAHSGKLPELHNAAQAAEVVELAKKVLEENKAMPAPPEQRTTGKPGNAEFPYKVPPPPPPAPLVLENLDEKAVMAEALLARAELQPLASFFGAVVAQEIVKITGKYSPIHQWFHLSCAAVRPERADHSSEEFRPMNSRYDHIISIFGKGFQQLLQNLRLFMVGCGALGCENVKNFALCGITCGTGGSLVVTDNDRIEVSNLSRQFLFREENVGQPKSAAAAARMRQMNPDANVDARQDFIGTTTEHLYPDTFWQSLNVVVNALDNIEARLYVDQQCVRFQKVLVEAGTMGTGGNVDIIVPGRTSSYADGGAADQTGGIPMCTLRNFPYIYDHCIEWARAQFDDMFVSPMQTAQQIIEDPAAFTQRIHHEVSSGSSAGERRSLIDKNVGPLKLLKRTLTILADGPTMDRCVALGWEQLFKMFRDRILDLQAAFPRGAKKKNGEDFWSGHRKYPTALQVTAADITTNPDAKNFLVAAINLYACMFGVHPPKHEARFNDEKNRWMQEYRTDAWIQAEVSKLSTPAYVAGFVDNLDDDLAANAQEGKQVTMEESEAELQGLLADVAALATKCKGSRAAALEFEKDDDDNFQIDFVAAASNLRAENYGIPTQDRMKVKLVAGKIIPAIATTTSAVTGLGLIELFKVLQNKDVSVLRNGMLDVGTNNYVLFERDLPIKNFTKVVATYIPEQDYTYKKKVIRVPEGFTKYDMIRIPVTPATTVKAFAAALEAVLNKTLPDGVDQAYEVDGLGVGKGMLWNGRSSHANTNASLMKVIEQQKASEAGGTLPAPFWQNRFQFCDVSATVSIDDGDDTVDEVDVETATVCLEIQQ
Nature of the assay: Leishmania donovani Ubiquitin Activating Enzyme (LdE1). The assay is classed as functional. As to conditions: 30 µM.

For assay [3], the target named is Sialic acid-binding Ig-like lectin 9 (Homo sapiens) (UniProt Q9Y336). Nature of the assay: Hs-Siglec9 ALPHAscreen SOP 20170721. As to conditions: 10 µM. A general note: In Alpha technology, singlet oxygen from a donor bead excites a nearby acceptor bead.
Sialic acid-binding Ig-like lectin 9 (Homo sapiens), sequence (Q9Y336 whole entry): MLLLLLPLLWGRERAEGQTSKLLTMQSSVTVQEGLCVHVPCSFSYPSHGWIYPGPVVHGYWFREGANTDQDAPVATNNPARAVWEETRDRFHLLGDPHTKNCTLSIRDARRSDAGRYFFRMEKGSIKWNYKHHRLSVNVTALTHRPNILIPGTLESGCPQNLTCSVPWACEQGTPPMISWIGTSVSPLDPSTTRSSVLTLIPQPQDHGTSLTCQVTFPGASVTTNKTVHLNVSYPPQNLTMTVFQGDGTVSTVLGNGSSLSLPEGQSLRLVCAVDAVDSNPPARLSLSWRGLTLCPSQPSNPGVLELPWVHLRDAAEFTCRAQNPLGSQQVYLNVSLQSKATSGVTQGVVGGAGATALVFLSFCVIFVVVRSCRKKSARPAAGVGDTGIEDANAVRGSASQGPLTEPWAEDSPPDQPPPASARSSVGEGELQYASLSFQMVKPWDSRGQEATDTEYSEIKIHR
A further assay has as its system Trypanosoma cruzi. Nature of the assay: Trypanosoma cruzi phosphomannomutase and mannose-1-phosphate guanylyltransferase assay. The class given is functional. As to conditions: 10 µM.
Assay [4] concerns the target T2, Arginase-2, mitochondrial (Homo sapiens) (UniProt P78540).
T2 sequence (whole entry): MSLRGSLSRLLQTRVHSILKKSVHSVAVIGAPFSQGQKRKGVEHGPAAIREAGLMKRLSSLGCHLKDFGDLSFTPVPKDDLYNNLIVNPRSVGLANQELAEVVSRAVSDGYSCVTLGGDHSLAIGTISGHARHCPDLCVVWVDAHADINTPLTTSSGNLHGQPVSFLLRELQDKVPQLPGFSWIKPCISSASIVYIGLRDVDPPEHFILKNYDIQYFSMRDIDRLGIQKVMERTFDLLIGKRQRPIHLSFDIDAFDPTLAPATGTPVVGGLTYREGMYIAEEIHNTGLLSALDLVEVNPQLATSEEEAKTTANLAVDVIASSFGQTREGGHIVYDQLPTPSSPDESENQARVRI
Nature of the assay: in vitro enzyme assay to detect the production of urea directly proportional to the activity of Arginase II. Also: in the data most compounds retested in dose-response had high values. The assay is classed as functional. As to conditions: 33.3 µM.

In assay [5] the target is T3, Proteasome subunit beta (Trypanosoma cruzi) (UniProt O96673).
T3 sequence (whole entry): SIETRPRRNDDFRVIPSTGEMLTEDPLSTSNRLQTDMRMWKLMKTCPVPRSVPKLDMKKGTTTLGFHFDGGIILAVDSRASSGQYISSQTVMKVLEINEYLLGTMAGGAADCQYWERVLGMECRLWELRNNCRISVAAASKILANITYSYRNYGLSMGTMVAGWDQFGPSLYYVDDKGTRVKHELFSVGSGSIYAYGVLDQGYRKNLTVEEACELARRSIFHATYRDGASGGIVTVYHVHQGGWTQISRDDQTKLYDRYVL
Nature of the assay: Trypanosoma cruzi proteasome chymotrypsin-like activity (TcProtChymo) assay. Also: in the data most compounds retested in dose-response had high values. The class given is functional. As to conditions: 9.37 µM.

For a further assay, the species on record is Homo sapiens. Nature of the assay: To identify inhibition of the IFN signalling (Jak-Stat) pathway via expression of an eGFP reporter gene under the control of an IFN-stimulated response element (ISRE) containing MxA promoter. The class given is functional. As to conditions: 30 µM. In general terms: Reporter assays use an easily measured gene product as a stand-in for the process of interest.

The target in assay [6] is T4, Tyrosyl-tRNA synthetase, putative (Trypanosoma cruzi (strain CL Brener)) (UniProt Q4DSP6).
T4 sequence (whole entry): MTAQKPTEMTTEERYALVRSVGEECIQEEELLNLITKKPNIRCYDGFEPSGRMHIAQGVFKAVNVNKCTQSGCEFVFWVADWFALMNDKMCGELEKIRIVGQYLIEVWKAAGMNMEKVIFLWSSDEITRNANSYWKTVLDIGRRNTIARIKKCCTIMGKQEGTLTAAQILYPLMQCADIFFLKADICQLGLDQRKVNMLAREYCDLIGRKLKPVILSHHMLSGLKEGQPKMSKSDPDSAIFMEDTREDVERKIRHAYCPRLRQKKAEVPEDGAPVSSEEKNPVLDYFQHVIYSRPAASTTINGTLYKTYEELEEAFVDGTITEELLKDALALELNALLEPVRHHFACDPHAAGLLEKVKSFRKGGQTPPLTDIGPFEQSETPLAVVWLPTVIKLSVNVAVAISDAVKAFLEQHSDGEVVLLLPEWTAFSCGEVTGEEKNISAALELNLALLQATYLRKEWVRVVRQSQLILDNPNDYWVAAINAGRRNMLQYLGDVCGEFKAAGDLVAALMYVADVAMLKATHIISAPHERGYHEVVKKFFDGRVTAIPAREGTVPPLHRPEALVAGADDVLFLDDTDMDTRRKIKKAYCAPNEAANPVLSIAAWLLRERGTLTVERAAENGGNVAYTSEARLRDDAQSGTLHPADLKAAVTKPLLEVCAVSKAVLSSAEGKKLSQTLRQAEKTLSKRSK
Nature of the assay: Trypanosoma cruzi tyrosyl tRNA synthetase (TcYRS) _High Tyrosine SOP. Also: in the data most compounds retested in dose-response had high values. The class given is functional. As to conditions: 30 µM.

For assay [7], the target named is T4, Tyrosyl-tRNA synthetase, putative (Trypanosoma cruzi (strain CL Brener)). Nature of the assay: Trypanosoma cruzi tyrosyl tRNA synthetase (TcYRS) SOP. The assay is classed as functional. As to conditions: 30 µM.
Assay [8] has as its target Chromo domain-containing protein 1 (Saccharomyces cerevisiae (strain ATCC 204508 / S288c) (Baker's yeast)) (UniProt P32657). Nature of the assay: ScCHD-1 Enzyme Inhibition Assay. Also: in the data most compounds retested in dose-response had high values. As to conditions: 30 µM. The assay is classed as functional.

For part of these data: Measured potencies and affinities stand elsewhere.

Protein translocase subunit SecA (Escherichia coli (strain K12)), sequence (P10408 whole entry): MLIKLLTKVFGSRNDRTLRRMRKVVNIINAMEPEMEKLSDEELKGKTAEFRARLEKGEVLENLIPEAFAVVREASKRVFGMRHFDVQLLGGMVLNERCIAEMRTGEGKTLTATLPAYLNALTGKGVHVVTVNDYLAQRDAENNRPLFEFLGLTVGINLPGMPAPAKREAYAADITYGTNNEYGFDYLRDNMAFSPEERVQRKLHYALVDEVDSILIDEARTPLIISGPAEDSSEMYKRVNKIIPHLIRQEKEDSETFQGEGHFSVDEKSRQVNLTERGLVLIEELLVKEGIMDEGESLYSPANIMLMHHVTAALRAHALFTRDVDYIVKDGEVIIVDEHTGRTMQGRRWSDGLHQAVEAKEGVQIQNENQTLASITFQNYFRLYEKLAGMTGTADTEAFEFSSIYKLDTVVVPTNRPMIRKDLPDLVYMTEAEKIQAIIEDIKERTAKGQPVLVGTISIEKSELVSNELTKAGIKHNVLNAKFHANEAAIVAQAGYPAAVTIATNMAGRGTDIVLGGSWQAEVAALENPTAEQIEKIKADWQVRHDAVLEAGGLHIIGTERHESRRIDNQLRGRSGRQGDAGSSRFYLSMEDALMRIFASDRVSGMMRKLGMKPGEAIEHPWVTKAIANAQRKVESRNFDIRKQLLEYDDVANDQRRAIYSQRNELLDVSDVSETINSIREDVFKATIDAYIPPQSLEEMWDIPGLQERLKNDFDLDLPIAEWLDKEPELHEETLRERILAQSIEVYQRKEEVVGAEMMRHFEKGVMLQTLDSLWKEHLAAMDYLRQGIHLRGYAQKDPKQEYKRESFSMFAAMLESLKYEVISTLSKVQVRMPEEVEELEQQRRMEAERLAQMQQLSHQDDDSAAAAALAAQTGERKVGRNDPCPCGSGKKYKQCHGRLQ
Chromo domain-containing protein 1 (Saccharomyces cerevisiae (strain ATCC 204508 / S288c) (Baker's yeast)), sequence (P32657 whole entry, the tested form may be a part): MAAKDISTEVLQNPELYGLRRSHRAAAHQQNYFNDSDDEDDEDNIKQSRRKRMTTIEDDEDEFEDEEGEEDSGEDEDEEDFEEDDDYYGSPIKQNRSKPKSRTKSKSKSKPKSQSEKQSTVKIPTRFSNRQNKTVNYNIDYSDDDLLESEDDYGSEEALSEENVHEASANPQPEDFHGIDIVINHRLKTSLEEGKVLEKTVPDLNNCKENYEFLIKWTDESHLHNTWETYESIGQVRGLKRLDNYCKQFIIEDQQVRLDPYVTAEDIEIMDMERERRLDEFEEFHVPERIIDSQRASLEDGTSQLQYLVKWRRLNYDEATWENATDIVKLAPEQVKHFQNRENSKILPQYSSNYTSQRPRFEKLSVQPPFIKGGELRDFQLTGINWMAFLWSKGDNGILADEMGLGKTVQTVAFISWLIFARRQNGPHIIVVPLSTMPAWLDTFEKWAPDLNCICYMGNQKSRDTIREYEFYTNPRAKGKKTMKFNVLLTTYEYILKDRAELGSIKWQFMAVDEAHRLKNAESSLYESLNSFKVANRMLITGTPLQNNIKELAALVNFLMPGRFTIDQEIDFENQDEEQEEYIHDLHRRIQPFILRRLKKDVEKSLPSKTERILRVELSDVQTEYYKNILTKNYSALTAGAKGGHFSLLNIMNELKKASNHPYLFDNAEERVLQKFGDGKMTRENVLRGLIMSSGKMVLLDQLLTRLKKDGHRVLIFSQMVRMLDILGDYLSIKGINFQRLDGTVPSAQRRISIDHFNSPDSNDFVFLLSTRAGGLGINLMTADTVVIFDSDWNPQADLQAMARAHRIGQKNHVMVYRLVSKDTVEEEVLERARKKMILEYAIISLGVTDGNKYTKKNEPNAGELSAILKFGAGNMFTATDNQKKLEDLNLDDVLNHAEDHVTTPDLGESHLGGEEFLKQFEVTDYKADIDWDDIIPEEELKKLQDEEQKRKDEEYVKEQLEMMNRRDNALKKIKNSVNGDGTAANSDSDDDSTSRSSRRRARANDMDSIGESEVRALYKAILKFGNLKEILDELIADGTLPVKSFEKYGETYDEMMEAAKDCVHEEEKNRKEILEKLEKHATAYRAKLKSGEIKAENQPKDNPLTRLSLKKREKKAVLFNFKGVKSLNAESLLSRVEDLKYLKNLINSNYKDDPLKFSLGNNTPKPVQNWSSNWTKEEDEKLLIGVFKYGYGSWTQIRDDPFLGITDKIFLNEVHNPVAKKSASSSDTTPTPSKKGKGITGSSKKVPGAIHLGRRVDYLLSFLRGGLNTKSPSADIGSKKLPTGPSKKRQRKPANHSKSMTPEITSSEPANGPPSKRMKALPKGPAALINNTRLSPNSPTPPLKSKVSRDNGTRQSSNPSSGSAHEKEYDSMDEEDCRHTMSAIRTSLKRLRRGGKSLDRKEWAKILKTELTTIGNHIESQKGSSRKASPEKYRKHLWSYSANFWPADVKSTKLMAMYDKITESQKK

With `Cc1ccc(NC(=O)C2CSCN2C(=O)c2cnn(C)c2)c(C)c1` (stereo not given), the Percent Effect in [1] was -6.12%; in [2] it was 5.13%; in assay [3], 11%; in the assay with Trypanosoma cruzi, 3.29%; in [4], -0.41%; in assay [5], -1.28%. Besides, the Percent Effect was 0.716% in the assay filed under Homo sapiens, 4.31% in assay [6], 18.1% in assay [7] and -1.32% in assay [8].
For the molecule `Cc1ncoc1C(=O)N1CCn2c(COCC3CC3)cnc2C1C` (stereo not given), the Percent Effect was -6.41% in assay [1]; 9.09% in assay [2]; -3.19% in assay [3]; 0.487% in the assay on Trypanosoma cruzi; -0.81% in assay [4]; 10.2% in assay [5]. The Percent Effect in the assay filed under Homo sapiens is -4.92%; in [6], 7.89%; in assay [7], 12.8%; in [8], -2.4%.
`CC(=O)N1[C@@H](C(=O)NCC2CC2)C[C@@H]2CN(Cc3ccco3)C[C@@H]21`: the Percent Effect in assay [1] was -0.254%; in assay [2], 22.1%; in assay [3], -5.46%; in the assay on Trypanosoma cruzi, -0.938%; in [4], 3.2%; in assay [5], 12.1%. Besides, the Percent Effect in the assay filed under Homo sapiens was 9.99%; in assay [6], 3.87%; in [7], 7.5%; in assay [8], -7.56%.
Regarding `Cc1cc(N2CCC(NC(=O)C3CC3)CC2)nc(-c2ccncc2)n1`, the Percent Effect in [1] was -0.846%; in [2], 23.4%; in [3], 0.849%; with Trypanosoma cruzi it was 2.98%; in assay [4] it was -1.43%; in assay [5] it was 13%. The Percent Effect in the assay filed under Homo sapiens was 9.23%; in assay [6] it was 12.8%; in assay [7], 35.3%; in [8], -0.543%.
As to `Cn1ccc(CN2CCC(NC(=O)NC3CCCCC3)CC2)cc1=O`, the Percent Effect in assay [1] was -2.35%; in assay [2], 10.3%; in assay [3] it was 10.4%; in the assay on Trypanosoma cruzi it was -2.16%; in assay [4], 6.15%; in [5] it was -1.28%. Besides, the Percent Effect in the assay listed under Homo sapiens is 27.9%; in [6], 4.31%; in assay [7], 10.8%; in [8], -1.97%.
Consider `O=C(c1ncccn1)N1C[C@H]2CCC[C@@]2(COCc2cccnc2)C1`, for which the Percent Effect in assay [1] was -6.88%; in [2] it was 3.9%; in [3], -0.0107%; in the assay with Trypanosoma cruzi it was -1.46%; in [4], -4.45%; in [5], 10.3%. Further, the Percent Effect was 89.1% in the assay filed under Homo sapiens, -2.63% in [6], -7.69% in assay [7] and -1.21% in assay [8].
`Cc1[nH]c2ccccc2c1-c1ccnc(NC[C@H](O)CO)n1`: the Percent Effect in assay [1] is -3.38%; in [2] it was 5.33%; in [3] it was -5%; with Trypanosoma cruzi, -8.23%; in [4], -5.32%; in assay [5], 8.23%. In addition, the Percent Effect is 23.4% in the assay listed under Homo sapiens, -1.58% in assay [6], -7.69% in [7] and -13.5% in assay [8].
Turning to `COc1ccc(CNCc2ccnc(N3CCCCC3)c2)cc1OC`, the Percent Effect in assay [1] is -2.73%; in assay [2] it was -2.56%; in [3], 3.59%; with Trypanosoma cruzi, 4.22%; in assay [4], 2.87%; in assay [5] it was -1.62%. The Percent Effect in the assay filed under Homo sapiens is 25.8%; in assay [6], 3.35%; in assay [7], 1.21%; in [8] it was -2.92%.
`Cc1ccc(-c2nc(CNCC3CN(C)CCO3)cs2)o1` (stereo not given): the Percent Effect in [1] is 0.253%; in assay [2] it was 28.6%; in assay [3] it was -5.08%; with Trypanosoma cruzi it was 6.53%; in assay [4] it was -12.9%; in [5], 25.4%. The Percent Effect in the assay filed under Homo sapiens is 20%; in assay [6], 6.86%; in [7] it was 21.2%; in assay [8] it was -12.3%.
As to `CCNC(=O)[C@@H]1C[C@@H](NC(=O)c2cccnc2O)CN1Cc1ccsc1`, the Percent Effect in [1] was -5.31%; in [2], 16.2%; in assay [3], 11.3%; in the assay on Trypanosoma cruzi it was 3.59%; in assay [4], 17.1%; in [5], 19.2%. Also, the Percent Effect is 2.29% in the assay filed under Homo sapiens, 6.92% in [6], 21.9% in [7] and -4.37% in [8].
With `CCC1c2ccsc2CCN1C(=O)NCc1cc[nH]n1` (stereo not given), the Percent Effect in [1] is -7.17%; in assay [2] it was 7.69%; in assay [3], -4.75%; in the assay with Trypanosoma cruzi, -4.79%; in [4], 0%; in assay [5] it was 7.25%. In addition, the Percent Effect is 21.4% in the assay filed under Homo sapiens, 2.39% in assay [6], 6.02% in assay [7] and -1.84% in [8].
Consider `O=C(N1CCCC1)N1CCC2(CCCN(CCOc3ccccc3)C2)C1` (stereo not given), for which the Percent Effect in [1] is -5.49%; in assay [2], 16.9%; in assay [3], -3.35%; with Trypanosoma cruzi it was -2.63%; in [4], -1.37%; in assay [5] it was 12.3%. Besides, the Percent Effect is 15.5% in the assay listed under Homo sapiens, 1.93% in [6], 2.5% in [7] and -13.4% in assay [8].
